{
  "source": "PubChem BioAssay AID651658",
  "about": "(Broad Institute, 2012)",
  "note": "Where “and” joins values, the source holds several entries; their conditions need not be identical. Identical values can stand only once. Screen size: about 340,000 compounds; about 5,100 (1.5%) were called active. The entries come from a sample that favours actives as a whole. Unmarked numbers belong to inactive results.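 Rule for the calls: active = mean Tm shift, scaled 0 neutral to 100 positive control, at about 1.3% or above, every replicate too (limit read from the data); inconclusive = no clear call, values can overlap the other calls; inactive = the rest.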",
  "data": [
    {"target": "Fibroblast growth factor 22 (Homo sapiens) (UniProt Q9HCT0)", "sequence (Q9HCT0 whole entry, looked up)": "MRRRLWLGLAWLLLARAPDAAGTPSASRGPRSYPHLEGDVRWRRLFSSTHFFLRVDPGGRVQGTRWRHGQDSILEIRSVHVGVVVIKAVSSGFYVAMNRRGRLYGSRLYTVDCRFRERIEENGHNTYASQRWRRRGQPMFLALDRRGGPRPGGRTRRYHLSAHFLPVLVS", "test": "FGF22 ligand-induced thermal stabilization – biophysical, thermal shift, single point, FGF22 synaptogenesis inhibitor project, primary screen (AID 651658)", "details": "recombinant FGF22 thermal shift, SYPRO orange fluorescence; at 9.99 µM; hits give high values; percent of sucrose octasulfate shift, DMSO zero", "values": [
      {"smiles": "CC(C)(C)S(=O)N1Cc2cc(C(=O)O)nc(-c3cccc(-c4cc5ccccc5o4)c3)c2[C@@H]1CCO", "note": "(stereo not given in full)", "activity (Tm shift, normalised)": "0.231%"},
      {"smiles": "C[C@@H]1CCCCO[C@@H](CN(C)Cc2ccc(C(=O)O)cc2)[C@@H](C)CN([C@@H](C)CO)C(=O)c2cc(NC(=O)Nc3ccc(C(F)(F)F)cc3)ccc2O1", "activity (Tm shift, normalised)": "10.4% (active)"},
      {"smiles": "COCC(=O)N1CC(=O)N2[C@H](CO)[C@@H](c3ccc(-c4ccccc4F)cc3)[C@H]2C1", "activity (Tm shift, normalised)": "-0.341%"},
      {"smiles": "COc1cccc(NC(=O)N2[C@@H]3CNC[C@H]2C3c2ccc(-c3ccncc3)cc2)c1", "note": "(stereo not given in full)", "activity (Tm shift, normalised)": "0.042% and -0.443%"},
      {"smiles": "CCc1cccc(NC(=O)O[C@H]2[C@H](OC(=O)Nc3ccccc3-c3ccccc3)[C@H](OC(=O)Nc3ccccc3-c3ccccc3)[C@@H](OC)O[C@@H]2CO)c1", "activity (Tm shift, normalised)": "-0.082%"},
      {"smiles": "COc1ccc(NC(=O)Nc2ccc3c(c2)[C@@H]2C[C@@H](CC(=O)NCc4ccncc4)O[C@@H](CO)[C@@H]2O3)cc1", "activity (Tm shift, normalised)": "-0.189%"},
      {"smiles": "O=C(Cc1ccncc1)N[C@@H]1CC[C@H](CCn2cc(-c3ccccc3F)nn2)O[C@H]1CO", "activity (Tm shift, normalised)": "0.128%"},
      {"smiles": "CO[C@@H]1CN(C)C(=O)c2ccc(NS(C)(=O)=O)cc2OC[C@H](C)N(C(=O)C2CC2)C[C@H]1C", "activity (Tm shift, normalised)": "-0.096%"},
      {"smiles": "COc1ccc(C(=O)CSc2nnnn2C)c(OC)c1", "activity (Tm shift, normalised)": "43% (active)"},
      {"smiles": "CCCNCc1cc(OCC)c(OCC(=O)Nc2ccccc2)cc1Br", "activity (Tm shift, normalised)": "44% (active)"},
      {"smiles": "O=C(NCCN1CCOCC1)c1ccc2c(c1)N(Cc1cccc(Cl)c1)C(=O)c1ccccc1S2(=O)=O", "activity (Tm shift, normalised)": "-0.426%"},
      {"smiles": "CCN1CCN(C(=O)CSc2ccc(C)cc2)CC1", "activity (Tm shift, normalised)": "-0.037%"},
      {"smiles": "C[C@@H]1CCCCO[C@@H](CN(C)C(=O)NC2CCCCC2)[C@H](C)CN([C@H](C)CO)C(=O)c2cc(NS(=O)(=O)c3ccc(Cl)cc3)ccc2O1", "activity (Tm shift, normalised)": "0.906%"},
      {"smiles": "C[C@@H]1CN([C@@H](C)CO)S(=O)(=O)c2ccc(C3=CCCC3)cc2O[C@H]1CN(C)C(=O)CC1CC1", "activity (Tm shift, normalised)": "-0.028%"},
      {"smiles": "O=C(C[C@H]1C(=O)N(c2ccc(F)c(F)c2)C[C@@H]1Cc1ccccc1)Nc1ccccc1", "activity (Tm shift, normalised)": "-0.246%"},
      {"smiles": "O=C(C[C@@H]1CC[C@@H](NC(=O)c2ccc3c(c2)OCO3)[C@H](CO)O1)NCc1ccc(F)cc1", "activity (Tm shift, normalised)": "-0.125%"},
      {"smiles": "COc1cccc(S(=O)(=O)N2[C@@H]3CNC[C@H]2C3c2ccc(-c3cccc(C(=O)N(C)C)c3)cc2)c1", "note": "(stereo not given in full)", "activity (Tm shift, normalised)": "0.014%"},
      {"smiles": "CCCN1C2CCCC1CC(NC(=O)c1cccc(OC)c1)C2", "note": "(stereo not given)", "activity (Tm shift, normalised)": "-0.224%"},
      {"smiles": "O=C(NC1CCCCC1)N1CC2(C1)[C@H](c1ccccc1)[C@@H](CO)N2S(=O)(=O)Cc1ccccc1", "activity (Tm shift, normalised)": "-0.24%"},
      {"smiles": "O=C(Cc1cccnc1)N[C@H]1CC[C@H](CCn2cc(-c3ccccc3F)nn2)O[C@H]1CO", "activity (Tm shift, normalised)": "8.31% (active)"},
      {"smiles": "O=C(CNC(=O)c1ccco1)NNC(=O)c1ccc(Br)cc1", "activity (Tm shift, normalised)": "-0.466%"},
      {"smiles": "Cc1ccc(-n2c(C)cc(C(=O)CSc3nnc4ccccn34)c2C)cc1", "activity (Tm shift, normalised)": "43.1% (active)"},
      {"smiles": "COc1ccc(NC(=O)Nc2cccc3c2O[C@H](CN(C)S(=O)(=O)c2cn(C)cn2)[C@H](C)CN([C@@H](C)CO)C3=O)cc1", "activity (Tm shift, normalised)": "-0.085%"},
      {"smiles": "CCN(CC)CCNC(=O)c1ccc(NS(=O)(=O)c2ccc3c(c2)OCCO3)cc1", "activity (Tm shift, normalised)": "42.9% (active)"},
      {"smiles": "O=C(CCC1CCCCC1)Nc1cc(C(F)(F)F)ccc1N1CCOCC1", "activity (Tm shift, normalised)": "-0.247%"},
      {"smiles": "O=C(C[C@@H]1CC[C@@H](NC(=O)c2ccc3c(c2)OCO3)[C@H](CO)O1)NCc1ccc(Cl)cc1", "activity (Tm shift, normalised)": "-0.267%"},
      {"smiles": "O=C(C[C@H]1C[C@@H]2c3cc(NC(=O)c4ccc5c(c4)OCO5)ccc3O[C@@H]2[C@@H](CO)O1)NCc1cccnc1", "activity (Tm shift, normalised)": "-0.297%"},
      {"smiles": "Cc1ccc(S(=O)(=O)N(C)C[C@@H]2OCCCC[C@@H](C)Oc3ccc(NS(=O)(=O)c4ccc(F)cc4)cc3C(=O)N([C@H](C)CO)C[C@H]2C)cc1", "activity (Tm shift, normalised)": "-0.311%"},
      {"smiles": "CC(C)C(C(=O)NCc1ccco1)N(CC1CCCO1)C(=O)CNS(=O)(=O)c1ccc(F)cc1", "note": "(stereo not given)", "activity (Tm shift, normalised)": "-0.278%"},
      {"smiles": "CN1CCN(C(=O)C[C@H]2CC[C@H]3[C@@H](COc4ccc(NC(=O)C5CCC5)cc4C(=O)N3C)O2)CC1", "activity (Tm shift, normalised)": "-0.349%"},
      {"smiles": "COC(=O)[C@@H]1[C@@H](CO)[C@@H]2Cn3c(ccc(-c4ccc(OC)cc4)c3=O)[C@@H]2N1C", "activity (Tm shift, normalised)": "0.199%"},
      {"smiles": "Cc1ccc(S(=O)(=O)c2nc(-c3cccs3)oc2NCc2cccnc2)cc1", "activity (Tm shift, normalised)": "0.137%"},
      {"smiles": "COc1ccc2c3c(n(C)c2c1)[C@H](CO)N(Cc1ccccc1)CC31CN(C(=O)c2ccccc2F)C1", "activity (Tm shift, normalised)": "-0.032%"},
      {"smiles": "N#C[C@@H]1[C@H](c2ccccc2)[C@H](CO)N1C(=O)CN1CCOCC1", "activity (Tm shift, normalised)": "0.041%"},
      {"smiles": "COc1cc(C(=S)NCc2ccccc2)cc(Br)c1O", "activity (Tm shift, normalised)": "44.4% (active)"},
      {"smiles": "C[C@H]1CN([C@@H](C)CO)C(=O)c2cc(-c3cccc(F)c3)cnc2O[C@@H]1CN(C)Cc1cncnc1", "activity (Tm shift, normalised)": "0.062%"},
      {"smiles": "COc1ccc(Cn2c(=O)oc3ccccc32)cc1", "activity (Tm shift, normalised)": "-0.205%"},
      {"smiles": "O=[N+]([O-])c1cc2ccccc2nc1-c1ccccc1", "activity (Tm shift, normalised)": "42.3%"},
      {"smiles": "CN(C)CC(=O)N1[C@@H](CO)[C@H](c2ccccc2)C12CN(C(=O)c1cccc(F)c1)C2", "activity (Tm shift, normalised)": "0.354%"},
      {"smiles": "CCc1ccccc1NC(=O)CSc1nnc(-c2ccncc2)o1", "activity (Tm shift, normalised)": "-0.04%"},
      {"smiles": "COc1cccc(C2CC(c3ccccc3)=NN2S(=O)(=O)c2ccccc2)c1OC", "note": "(stereo not given)", "activity (Tm shift, normalised)": "44% (active)"},
      {"smiles": "Cc1c(CCOC(=O)CC23CC4CC(CC(C)(C4)C2)C3)sc[n+]1Cc1ccc([N+](=O)[O-])cc1", "activity (Tm shift, normalised)": "-0.223%"},
      {"smiles": "Cc1noc(C)c1S(=O)(=O)Nc1ccc2c(c1)CC(=O)N([C@@H](C)CO)C[C@@H](C)[C@H](CN(C)C)O2", "activity (Tm shift, normalised)": "-0.289%"},
      {"smiles": "CC(=O)N1c2ccc(S(=O)(=O)N3CCC(C(=O)NC4CCCCC4C)CC3)cc2CC1C", "note": "(stereo not given)", "activity (Tm shift, normalised)": "0.24%"},
      {"smiles": "Cc1ccc(S(=O)(=O)N(Cc2ccccc2)c2ccccn2)cc1[N+](=O)[O-]", "activity (Tm shift, normalised)": "-0.192%"},
      {"smiles": "C[C@H](CO)N1C[C@H](C)[C@H](CN(C)S(=O)(=O)c2cccs2)Oc2c(NC(=O)Nc3ccc4c(c3)OCO4)cccc2C1=O", "activity (Tm shift, normalised)": "-0.125%"},
      {"smiles": "O=C(OCC(=O)N1CCN(C(=O)c2ccco2)CC1)c1ccc(Cl)c(Cl)c1", "activity (Tm shift, normalised)": "-0.203%"},
      {"smiles": "Cc1ccc(NS(=O)(=O)c2ccc(C(C)C)cc2)cc1S(=O)(=O)N1CCOCC1", "activity (Tm shift, normalised)": "-0.175%"},
      {"smiles": "Cc1ccc(C(=O)C[n+]2cc(-c3ccccc3)n3c2CCCCC3)cc1", "activity (Tm shift, normalised)": "44.4% (active)"},
      {"smiles": "CCCCNC(=O)N1CCN(S(C)(=O)=O)CC1", "activity (Tm shift, normalised)": "43% (active)"}
    ]}
  ]
}
